The values below come from PubChem BioAssay (Tox21).

Results filed as inconclusive are left out. The source made the active and inactive calls. The call rests on the fitted dose curve; in most records, active means well fitted inhibition curve with a large enough effect in the signal ratio in the repeat runs, with a control signal flat; inconclusive means weak or mixed curves, or effect the other way; inactive means flat fitted curve, though single readings scatter; the % refers to the signal ratio.
On the % scale 0 is the no-effect control and ±100 the full control effect; potency means the concentration at half of the fitted maximal effect.

For the test, the target named is D(2) dopamine receptor (Homo sapiens) (UniProt P14416). Kind of test: Dopamine D2 receptor (DRD2) small molecule antagonists, cell-based qHTS assay (AID 1963595). As to conditions: HEK293-DRD2 cAMP HTRF antagonist mode; series mostly up to 92.4 µM; activity change, negative = inhibition: at the top concentration. An excerpt: National Center for Advancing Translational Sciences [NCATS]
Sequence of D(2) dopamine receptor (Homo sapiens) (P14416 whole entry, looked up): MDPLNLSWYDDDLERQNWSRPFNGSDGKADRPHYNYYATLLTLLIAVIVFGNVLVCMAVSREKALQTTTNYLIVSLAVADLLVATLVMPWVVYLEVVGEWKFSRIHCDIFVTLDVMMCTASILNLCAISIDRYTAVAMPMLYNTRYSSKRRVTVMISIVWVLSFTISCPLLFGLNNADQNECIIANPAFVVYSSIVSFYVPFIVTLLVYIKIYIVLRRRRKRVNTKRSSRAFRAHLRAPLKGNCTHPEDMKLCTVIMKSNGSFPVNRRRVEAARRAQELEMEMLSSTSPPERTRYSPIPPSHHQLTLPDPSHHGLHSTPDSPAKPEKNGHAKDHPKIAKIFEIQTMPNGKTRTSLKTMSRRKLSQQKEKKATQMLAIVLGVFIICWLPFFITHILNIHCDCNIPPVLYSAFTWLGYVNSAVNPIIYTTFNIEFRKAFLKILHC
Division of Preclinical Innovation [DPI]
U.S. Environmental Protection Agency [EPA]
National Institutes of Environmental Health Sciences [NIEHS]
National Toxicology Program [NTP]
U.S. Food and Drug Administration [FDA]
DRD2 is the D2 subtype of the dopamine receptor, which is coupled to Gi subtype of G protein-coupled receptor. This G protein-coupled receptor inhibits adenylyl cyclase activity. The DRD2-HEK293 cell line stably expressing D2 dopamine receptor can be used for screening agonists and antagonists of interactions between D2 and its ligands. The Hek293-DRD2 cAMP assay is based on HTRF technology. It measures changes of cAMP accumulation in response to Gi coupled GPCR activation or inhibition.
Tox21 Assay Protocol Summary:
DRD2-Hek293 cells were dispensed at 600 cells/3uL/well in 1536-well white plates using a Multidrop Dispenser. After the assay plates were incubated at a 37 C/5% CO2 incubator for 24 h, 1 uL of Ro20-1724 at final concentration of 0.1 mM was transferred to the assay plate by a Flying Reagent Dispenser. Following Ro20-1724 addition, 23 nL of compound dissolved in DMSO, positive controls or DMSO only was added to the assay plates via Wako pintool station. The assay plates were incubated at room temperature for 10 min. Next, 1 uL of mixture of NKH477 (final concentration at 200 nM) and quinpirole (final concentration at 12 nM) was added into the plates. After the assay plates were incubated at room temperature for an additional 30 min, 2.5 ul/well of cAMP-d2 and 2.5 ul/well of anti-cAMP-cryptate were added respectively into the assay plates using a Flying Reagent Dispenser. The plates were incubated at room temperature for 1 h. The fluorescence intensity in the plates was measured at 340 nm excitation and 665 & 620 nm emission by an Envision plate reader.
On the technique in general: In qHTS, concentration-response curves come from the screen itself.
`CCC(C)O` (stereo not given): the “activity change, negative = inhibition” value was 1.42% (inactive).

For the compound `CCCNCCC`, the “activity change, negative = inhibition” value was 1.2% (inactive).

Consider `C=CC[N+]1([C@H]2C[C@H]3[C@@H]4CC[C@H]5C[C@H](OC(C)=O)[C@@H](N6CCCCC6)C[C@]5(C)[C@H]4CC[C@]3(C)[C@H]2OC(=O)CC)CCCCC1`, for which the “activity change, negative = inhibition” value is -8.38% [at 42.5 µM] (inactive).

In the case of `NCCN1CCOCC1`, the “activity change, negative = inhibition” value is 1.7% (inactive).

`CC(C)(C)CCCCCCOC(=O)c1ccccc1C(=O)OCCCCCCC(C)(C)C`: the “activity change, negative = inhibition” value was -3.69% (inactive).

`O=C(O)COc1nn(Cc2ccccc2)c2ccccc12`: the “activity change, negative = inhibition” value is 9.77% [at 42.5 µM] (inactive).

As to `Nc1ccc2cc(S(=O)(=O)O)cc(O)c2c1N=Nc1ccccc1C(F)(F)F`, the “activity change, negative = inhibition” value was -6.62% (inactive).

In the case of `COP(=O)(O)OP(=O)(O)OC`, the “activity change, negative = inhibition” value is -1.97% (inactive).

Turning to `CCOCN(C(=O)CS(=O)(=O)O)c1c(C)cccc1CC`, the “activity change, negative = inhibition” value was -9.08% (inactive).

In the case of `CCCC(CC)CCCCCCCN` (stereo not given), the “activity change, negative = inhibition” value was -6.86% (inactive).

For `C[C@]12CC[C@@H]3c4ccc(O)cc4CC[C@H]3[C@@H]1CC[C@@H]2OC(=O)CCC1CCCC1`, the Potency entry was “inactive”.

Turning to `C=CC(=O)N1CCOCC1`, the “activity change, negative = inhibition” value was -2.7% (inactive).

For the compound `CC(C)COC(=O)c1ccc(O)cc1`, the “activity change, negative = inhibition” value is 6.16% (inactive).

Take `Nc1nc(F)nc2c1ncn2[C@@H]1O[C@H](CO)[C@@H](O)[C@@H]1O`: the “activity change, negative = inhibition” value is -13.2% [at 42.5 µM] (inactive).

`CC1CCC(=O)C1=O` (stereo not given): the “activity change, negative = inhibition” value was -0.291% (inactive).

Regarding `CCCc1ccc(OC)cc1`, the “activity change, negative = inhibition” value was 11% (inactive).

Take `CC(O)CC(C)O` (stereo not given): the “activity change, negative = inhibition” value is 1.87% (inactive).

On to `O=C(O)C(=O)Cc1ccccc1`, for which the “activity change, negative = inhibition” value was 0.339% (inactive).

Take `OC[C@H]1O[C@@H](OCCc2ccc(O)cc2)[C@H](O)[C@@H](O)[C@@H]1O`: the “activity change, negative = inhibition” value is -3.94% [at 42.5 µM] (inactive).

Consider `CC[C@H]1O[C@]2(CC[C@@H]1C)C[C@@H]1C[C@@H](C/C=C(\C)C[C@@H](C)/C=C/C=C3\CO[C@@H]4[C@H](O)C(C)=C[C@@H](C(=O)O1)[C@]34O)O2`, for which the Potency was 48.1 µM (active).

For `CC(=O)OCC1=C(C(=O)O)N2C(=O)[C@@H](NC(=O)CSc3ccncc3)[C@H]2SC1`, the “activity change, negative = inhibition” value is -0.585% [at 42.5 µM] (inactive).

`C[C@@H]1C[C@H]2[C@@H]3CCC4=CC(=O)C=C[C@]4(C)[C@@]3(Cl)[C@@H](O)C[C@]2(C)[C@@]1(OC(=O)c1ccco1)C(=O)CCl`: the “activity change, negative = inhibition” value is -0.423% [at 42.5 µM] (inactive).

For `CC(C)C(O)(c1ccc(OC(F)(F)F)cc1)c1cncnc1` (stereo not given), the “activity change, negative = inhibition” value is 12.5% (inactive).

As to `C=C1CCC2CC1C2(C)C` (stereo not given), the “activity change, negative = inhibition” value is 5.26% (inactive).

With `COC(=O)CCS`, the “activity change, negative = inhibition” value is 2.44% (inactive).

With `CCCC(=O)OC[C@@H](OC(=O)CCC)[C@@H](OC(=O)CCC)[C@H](Cn1c2nc(=O)[nH]c(=O)c-2nc2cc(C)c(C)cc21)OC(=O)CCC`, the “activity change, negative = inhibition” value was 2.91% [at 42.5 µM] (inactive).

Consider `O=[N+]([O-])c1ccc2ncccc2c1`, for which the “activity change, negative = inhibition” value was 4.28% (inactive).

On to `CC/C(C)=N\O[Si](C)(O/N=C(\C)CC)O/N=C(\C)CC`, for which the “activity change, negative = inhibition” value was -3.19% (inactive).

For the compound `Cc1cccc(Nc2ccccc2)c1`, the “activity change, negative = inhibition” value is 10.7% (inactive).

For the compound `CC(=O)OCC(=O)NCCCOc1cccc(CN2CCCCC2)c1`, the “activity change, negative = inhibition” value was 14.4% [at 42.5 µM] (inactive).

`CN(C)CCC(c1ccc(Cl)cc1)c1ccccn1` (stereo not given): the Potency entry was “inactive”.

For the compound `CC(=O)O[Si](C)(OC(C)=O)OC(C)=O`, the “activity change, negative = inhibition” value was -2.37% (inactive).

For `CC[N+](CC)(CC(=O)Nc1c(C)cccc1C)Cc1ccccc1` (tested in a mixture with another compound), the “activity change, negative = inhibition” value is -0.276% [at 42.5 µM] (inactive).

`OCCN1CCN(CCO)CC1`: the “activity change, negative = inhibition” value is 1.58% (inactive).

Turning to `CCCCCCCCCCCCCCCCCBr`, the activity change, negative = inhibition is 0.232% [at 18.9 µM] (inactive).

As for `CC1(CO)CN(c2ccccc2)NC1=O` (stereo not given), the “activity change, negative = inhibition” value was -1.59% (inactive).

As for `CC(O)(c1ccc(Cl)cc1)c1ccc(Cl)cc1`, the “activity change, negative = inhibition” value is -27.1% (inactive).

Consider `CN1CCN(CCC(=O)N2c3ccccc3Sc3ccc(C(F)(F)F)cc32)CC1`, for which the “activity change, negative = inhibition” value was -18.2% [at 42.5 µM] (inactive).

Turning to `CCCCCC[C@@H](O)C/C=C\CCCCCCCC(=O)OC`, the “activity change, negative = inhibition” value was -1% (inactive).

Turning to `O=C(O)Cc1ccc(OCCNC[C@H](O)c2ccccc2)cc1`, the “activity change, negative = inhibition” value was -9.23% [at 42.5 µM] (inactive).
